A549 tox = kills or reduces viability of A549 cells in Nrf2 counter-screen; A549 ARE-Fluc cells, CellTiter-Fluor viability, 18-24 h; Potency, µM (doses to about 46 µM), for inactives: at the highest dose activity change, negative = cytotoxicity, actives largely listed as inhibitors; hit rate 0.16% among 390,000; also: % is scaled to controls: 0 for no effect and ±100 for the full control effect
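A549 ARE-Fluc cells in 5% FBS OPTI-MEM, 5000 cells/well, rested 2 h then exposed to compounds in concentration-response for 18-24 h at 37 °C. Viability by CellTiter-Fluor fluorescence (Ex 405/Em 525) after 30 min; luciferase luminescence (BugLite, 15 min, RT) read afterwards.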
mIDH1 inhibitor = blocks human mutant IDH1 R132H enzyme. O75874. IDH1-R132H enzyme, NADPH consumption, diaphorase/resazurin fluorescence. Potency, µM (titrated, usually from 76.6 µM), inactives show top-dose activity change, negative = inhibition, usual class: inhibitors. hit rate 0.093% among 390,000. AID 602179; also: % is scaled to controls: 0 for no effect and ±100 for the full control effect; nearly all actives have a fitted effect of over 65% in size
Target sequence (O75874 whole entry R132H, stated change not applied): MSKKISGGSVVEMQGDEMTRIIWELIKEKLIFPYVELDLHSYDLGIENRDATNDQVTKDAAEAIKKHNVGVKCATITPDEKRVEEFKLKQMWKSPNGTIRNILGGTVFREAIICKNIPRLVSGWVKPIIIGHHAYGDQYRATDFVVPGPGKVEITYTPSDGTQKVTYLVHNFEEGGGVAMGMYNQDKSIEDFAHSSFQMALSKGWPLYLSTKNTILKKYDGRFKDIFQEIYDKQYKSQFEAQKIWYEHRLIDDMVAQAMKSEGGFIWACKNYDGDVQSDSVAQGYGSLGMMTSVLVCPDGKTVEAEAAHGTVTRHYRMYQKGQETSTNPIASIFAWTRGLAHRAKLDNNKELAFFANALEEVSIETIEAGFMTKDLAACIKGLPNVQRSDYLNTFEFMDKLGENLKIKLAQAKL
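IDH1-R132H (0.5 ug/mL) preincubated 30 min with compound, then NADPH (0.016 mM) and alpha-KG (2 mM) added; 80 min at RT, pH 7.5. Remaining NADPH coupled via diaphorase/resazurin to fluorescence (540/590 nm); concentration-response curves normalized to no-enzyme control.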
Nrf2 inh = Nrf2 pathway inhibition. Potency, µM (doses to about 46 µM), for the others: at the highest dose activity change, negative = inhibition, usual class: inhibitors. A549 ARE-Fluc reporter, luciferase luminescence, 18-24 h. AID 504444. hit rate 2.1% among 360,000; also: % is scaled to controls: 0 for no effect and ±100 for the full control effect; nearly all actives have a fitted effect of over 60% in size
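In this cell-based qHTS, ARE-driven firefly luciferase in A549 cells reports Nrf2 activity; the luminescent signal after BugLite lysis is the measured value, with a prior CellTiter-Fluor read for cell health.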
Nrf2 ARE act = Nrf2 pathway activation. Potency, µM (titrated, usually from 46.1 µM), for the others: at the highest dose activation, hits mostly activators. hit rate 0.31% among 410,000. AID 624171. AREc32 ARE-luciferase reporter (MCF7-derived line), luminescence, 24 h; also: % of control where 0% means no effect; nearly all actives have a fitted effect of over 65% in size
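For detection, Steady-Glo was added and plates sat 30 min at RT; before that, AREc32_Fluc cells grown overnight in OPTI-MEM/5% FBS had been treated with 23 nL compound for 24 hr at 37 deg C.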
ELG1 DNA repair = blocks ELG1-dependent DNA repair in HEK293T cells. HEK293T ELG1-luciferase reporter, luminescence, 16 h; DNA damage induced by 5-fluorouridine. Potency, µM (doses to about 46.1 µM), without a hit: at the highest dose activity change, negative = inhibition, actives largely listed as inhibitors. hit rate 2.3% among 330,000; also: % is scaled to controls: 0 for no effect and ±100 for the full control effect; nearly all actives have a fitted effect of over 55% in size
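Overnight (16 hr) co-exposure of 2,000 cells/well to 5-fluorouridine and compound at 37 °C preceded detection. Luciferase was quantified via ONE-Glo luminescence; loss of signal denotes inhibition.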
Active calls of the source: *; ? = inconclusive; nt = no result given; [ ] = remark or other dose. Compounds with a hit are over-represented: about 3.8% of the library has one in this group of screens. Calls follow the shape of the dose curve; as a rule, active = well fitted curve in the direction sought with a large enough effect; inconclusive = small, poorly fitted or top-dose-only effect, or another doubt; inactive = no such curve, though single readings can be large; an effect the other way counts as inactive or inconclusive. Potency is read from the fitted curve at half-maximal effect.

SMILES	A549 tox	mIDH1 inhibitor	Nrf2 inh	Nrf2 ARE act	ELG1 DNA repair
COc1ccc(C(O)c2ncc(-c3ccccc3C)[nH]2)cc1 (stereo not drawn)	nt	nt	nt	0%[9.22 µM]	nt
COc1ccc(Nc2ncnc3scc(-c4ccc(F)cc4)c23)cc1	23%	0%	nt	1%	nt
O=C(Nc1ccc(Cl)cc1)N1CCC(c2nc(-c3ccccc3Cl)no2)CC1	-23%	-3%	?	1%	13µM*
COc1cccc(CNC(=O)c2ccc(-n3c(C)cc4c3CCCC4)cc2)c1	1%	-1%	-26%	?	nt
CN(C)C1CCN(Cc2cc(COCc3ccccc3)c3cccnc3c2O)C1 (stereo not drawn)	-12%	nt	21µM*	4%	?
CN1/C(=C\C=C2/SC(=S)N(CC(=O)O)C2=O)C(C)(C)c2ccccc21	9.2µM*	-3%	4.1µM*	1%	-14%
O=S(=O)(c1ccccc1F)N1CCN(CCc2ccccc2)CC1	-4%	2%	18µM*	4%	?
Cn1nnnc1Sc1ncnc2scc(-c3ccc(Cl)cc3)c12	?	nt	?	-2%	16µM*
COC(=O)c1ccc(S(=O)(=O)N2CCCN(Cc3ccc(F)cc3)CC2)n1C	1%	2%	13µM*	0%	?
CC[C@]12c3[nH]c4ccccc4c3CCN1C(=O)C(CC(=O)NC/C=C(\C)CCC=C(C)C)C[C@@H]2C(=O)N1CCN(C(=O)c2ccco2)CC1 (stereo partly drawn)	-22%	-20%	23µM*	-1%	-4%
COc1ccccc1/C=C/C(=O)Nc1cccc(S(=O)(=O)N2CCOCC2)c1	-11%	1%	?	2%	-19%
O=C(/C=C/c1ccc(F)cc1)NC(=S)NC1CCCCC1	-1%	13%	12µM*	1%	7%
Cc1onc(-c2ccccc2)c1-c1nnc(COC(=O)c2ccc(O)cc2)o1	0%	0%	1%	3%	?
Cc1ccc(C(=O)Oc2coc(CSc3nnc(NC(=O)C4CC4)s3)cc2=O)cc1	-4%	0%	21µM*	-2%	-3%
CCCn1c2ccccc2c2cnn(CC(=O)Nc3ccccc3OC)c(=O)c21	-1%	-13%	nt	0%	nt
COc1cc(C2C=C(C(=O)O)Nc3ncnn32)ccc1O (stereo not drawn)	0%	6%	2%	-1%	nt
C=CCn1c(SCC(=O)N2CCc3ccccc3C2)nc2sc(CC)cc2c1=O	0%	?	-35%	0%	23µM*
O=C(c1cccc2ccccc12)C1CCCN(C(=O)c2ccc(N3CCOCC3)cc2)C1 (stereo not drawn)	8%	-4%	-18%	5%	16µM*
Cc1ccc(C)c(NC(=O)COc2coc(CN3CCc4ccccc4C3)cc2=O)c1	-5%	-5%	10µM*	-1%	-6%
COc1ccccc1-c1nn(-c2ccccc2)cc1C(=O)N1CCc2ccccc2C1	?	-1%	21µM*	5%	?
O=[N+]([O-])c1cccc(S(=O)(=O)N2CCN(S(=O)(=O)c3ccc4c(c3)OCCO4)CC2)c1	1%	nt	14%	nt	nt
CCCCCc1nnc(NC(=O)NS(=O)(=O)c2ccc(C)cc2)s1	1%	5%	5%	0%	-6%
COc1ccc(CN(C)c2ncnc3sccc23)c(OC)c1OC	-19%	-3%	?	2%	9.2µM*
CCC(Cc1ccccc1)NC(=O)C1=C(C)C(=O)OC12CCC(C)CC2 (stereo not drawn)	0%	0%	-4%	0%	-9%
Cc1noc(C)c1-c1ccc2ncnc(NCc3cccc(-c4ccccc4)c3)c2c1	-14%	nt	7.3µM*	nt	nt
SMILES	A549 tox	mIDH1 inhibitor	Nrf2 inh	Nrf2 ARE act	ELG1 DNA repair
C/C(N)=C(/C#N)C(=O)CSc1nc2ccccc2c(=O)n1-c1ccc(C)cc1	nt	nt	nt	nt	7.3µM*
Cc1nc(SCc2cccc(F)c2)c2oc3ccccc3c2n1	6%	3%	-3%	0%	21µM*
COc1cc(CN(C(=O)Nc2cccc(Cl)c2)c2ccccn2)cc(OC)c1OC	0%	1%	5%	-1%	nt
O=C(CSc1ccc(-c2cccnc2)nn1)Nc1ccc(Br)cc1	-14%	1%	7.3µM*	3%	?
C=CCCC(=O)Nc1nc(C)c(-c2csc(Nc3cccc(OC)c3)n2)s1	-7%	-15%	0%	1%	15µM*
CCN(C(=O)CSc1nc(C)nc2sc3c(c12)CCC3)C1CCS(=O)(=O)C1 (stereo not drawn)	3%	-9%	?	0%	?
Cc1cc(Cl)ccc1OCC(=O)NNC(=O)C1CCN(c2ncnc3sc(C)c(C)c23)CC1	-17%	-8%	?	5%	?
C=CCn1c(SCCOc2ccc(OC)cc2)nnc1C(C)NC(=O)Cc1ccc(OC)cc1 (stereo not drawn)	-12%	1%	23µM*	1%	?
O=C(CNC(=O)c1cccc(F)c1)N/N=C/c1cc(Br)ccc1OCc1ccccc1	2%	-4%	-18%	0%	?
CCOc1ccc(CCNC(=O)NCc2noc3ccc(C)cc23)cc1	7%	-5%	-19%	0%	nt
CC(C)Sc1nc2c(cnn2-c2ccccc2)c(=O)[nH]1	4%	-1%	-28%	-1%	17%
CCN(Cc1ccccc1)C(=O)C1CCC(CNS(=O)(=O)c2ccc3c(c2)CCCC(=O)N3)CC1 (stereo not drawn)	5%	0%	?	10%	nt
Cn1nnc2c(N3CCN(c4ccccc4Cl)CC3)ncnc21	14%	32%	nt	0%	nt
CCCn1c(SC(C(=O)Nc2cc(C)ccc2OC)c2ccccc2)nc2ccccc2c1=O (stereo not drawn)	10%	0%	-8%	-1%[9.22 µM]	18µM*
CCCN1C(C(=O)c2ccccc2)=C(OC(=O)COc2ccc(C)cc2)c2ccccc2S1(=O)=O	?	8%	18µM*	-2%	nt
O=C1c2c(O)ccc(O)c2C(=O)c2c(NCCNCCO)ccc(NCCNCCO)c21	13µM*	9%	?	-2%	11µM*
CCN(CC)CC(C)(C)C(=O)/C=C/c1ccc(/C=C/C(=O)C(C)(C)CN(CC)CC)cc1	16µM*	1%	21µM*	-4%	nt
Cc1cccc(NC(=O)c2c(C)oc3ncn(CC(C)C)c(=O)c23)n1	2%	-1%	?	4%	nt

Screening data as filed in PubChem.
